Where “and” joins values, the source holds several entries; their conditions need not be identical. Equal values may be shown once. About 83,000 compounds went through this panel and 20% of them were active in at least one assay; those are over-represented in the sample as a whole.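 Each cell line was grown in a 96-well plate and treated with one concentration of compound for 48 hours. Values below 10 were considered active.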 Calls of active or inactive are those of the source.
How the values were obtained:
Assay in all cases: NCI-60 one-dose screen, 48 h (100 = growth as untreated, 0 = no growth, -100 = all killed)
Details in all cases: 10 µM
HOP-92 NSCLC = system: HOP-92 NSCLC
K-562 leukemia = system: K-562 leukemia
MALME-3M melanoma = system: MALME-3M melanoma
RXF 393 renal = system: RXF 393 renal
SK-MEL-28 melanoma = system: SK-MEL-28 melanoma
SK-MEL-2 melanoma = system: SK-MEL-2 melanoma
TK-10 renal = system: TK-10 renal
CAKI-1 renal = system: CAKI-1 renal
A498 renal = system: A498 renal
RPMI-8226 leukemia = system: RPMI-8226 leukemia
OVCAR-3 ovarian = system: OVCAR-3 ovarian
BT-549 breast = system: BT-549 breast
HCC-2998 colon = system: HCC-2998 colon
UACC-257 melanoma = system: UACC-257 melanoma

Measured: growth

COc1cccc2c1cc([N+](=O)[O-])c1c(C(=O)O)cc3c(c12)OCO3
inactive: HOP-92 NSCLC 95.3% | K-562 leukemia 97.6% | MALME-3M melanoma 95.9% | RXF 393 renal 104% | SK-MEL-28 melanoma 112% | SK-MEL-2 melanoma 108% | TK-10 renal 100% | CAKI-1 renal 87.1% | A498 renal 114% | RPMI-8226 leukemia 97.7% | OVCAR-3 ovarian 126% | BT-549 breast 120% | HCC-2998 colon 91.3%

COC(=O)[C@H]1[C@@H](O)[C@@]2(O)c3c(OC)cc(OC)cc3O[C@@]2(c2ccc(OC)cc2)[C@@H]1c1ccccc1
active: HOP-92 NSCLC -12.5% | K-562 leukemia 2.1% | MALME-3M melanoma -21.8% | RXF 393 renal -20.3% | SK-MEL-28 melanoma -19.2% | SK-MEL-2 melanoma -45.5% | TK-10 renal -11.9% | CAKI-1 renal -6.21% | A498 renal -31.4% | RPMI-8226 leukemia -9.7% | OVCAR-3 ovarian -9.22% | BT-549 breast -17.5% | HCC-2998 colon 0.34%

CN1C(=O)[C@]23SSC1(C)C(=O)N2[C@H]1Nc2ccccc2C1([C@@]12c4ccccc4N[C@@H]1N1C(=O)C4(C)SS[C@]1(C(=O)N4C)[C@H]2O)[C@@H]3O (stereo partly specified)
active: K-562 leukemia 2.18% | MALME-3M melanoma -81.5% | RXF 393 renal -93.3% | UACC-257 melanoma -96.9% | SK-MEL-28 melanoma -96.5% | TK-10 renal -95.7% | CAKI-1 renal -99.8% | RPMI-8226 leukemia -16.9% | BT-549 breast -99.5% | HCC-2998 colon -83.8%

CCCCCCCCCC(=O)N[C@@](C)(CC)C(=O)N1CCC[C@H]1C(=O)N[C@@H](CC(C)C)C(=O)N[C@@](C)(CC)C(=O)N[C@@H](CCC(N)=O)C(=O)N[C@H](CCC(N)=O)C(=O)NC(C)(C)C(=O)NC(C)(C)C(=O)N[C@@H](CCC(N)=O)C(=O)N[C@H](CC(C)C)C(=O)N[C@H](CO)CC(C)C
active: HOP-92 NSCLC -93.1% and -69.1% | MALME-3M melanoma -89.7% and -98.6% | RXF 393 renal -89.1% and -89.3% | UACC-257 melanoma -88.1% and -80.1% | SK-MEL-28 melanoma -97.1% and -100% | SK-MEL-2 melanoma -90.7% and -86% | TK-10 renal -73.6% and -83.4% | CAKI-1 renal -92.4% and -100% | A498 renal -92.4% and -81.1% | RPMI-8226 leukemia -53.6% and -31.8% | OVCAR-3 ovarian -74.5% | BT-549 breast -91% and -85.5% | HCC-2998 colon -87.4% and -89.4%
-15.6% (active) and 21.9% (inactive): K-562 leukemia

CC1=C2C(=C[C@@](C)(COC(=O)c3ccc(S(=O)(=O)F)cc3)[C@@H]2OC(=O)c2ccc(S(=O)(=O)F)cc2)C(=O)[C@](C)(O)C12CC2
active: HOP-92 NSCLC -17.1% | MALME-3M melanoma -57.3% | SK-MEL-28 melanoma 7.54% | TK-10 renal -3.99% | CAKI-1 renal -2.73% | BT-549 breast -90.2% | HCC-2998 colon -60%
inactive: K-562 leukemia 23.8% | UACC-257 melanoma 60% | RPMI-8226 leukemia 67%

C/C=C\C(=O)O[C@@H]1CC2O[C@@H]3C=C(C)C(=O)C[C@]3(C)[C@]1(C)[C@]21CO1
active: HOP-92 NSCLC -17.5% | K-562 leukemia -6.67% | MALME-3M melanoma -22.9% | RXF 393 renal -31.6% | SK-MEL-28 melanoma -20.9% | SK-MEL-2 melanoma -43.2% | TK-10 renal -19.4% | A498 renal -30.2% | RPMI-8226 leukemia -31.2% | OVCAR-3 ovarian -3.17% | BT-549 breast -22.8% | HCC-2998 colon -23.5%

C/C=C/CC(C)C(O)[C@H](NC(=O)[C@@H]1CCCN1C(=O)C(C)(C)NC(=O)CCCCCCC)C(=O)N[C@@](C)(CC)C(=O)N[C@@H](CCC(N)=O)C(=O)N[C@H](CCC(N)=O)C(=O)NC(C)(C)C(=O)NC(C)(C)C(=O)N[C@@H](CCC(N)=O)C(=O)N[C@H](CC(C)C)C(=O)N[C@H](CO)CC(C)C (stereo partly specified)
118% (inactive) and -60.9% (active): BT-549 breast
106% (inactive) and -33.7% (active): UACC-257 melanoma
active: A498 renal -7.1%
101% (inactive) and 6.14% (active): K-562 leukemia
inactive: HOP-92 NSCLC 106% and 29.4% | SK-MEL-2 melanoma 115% and 34% | TK-10 renal 115% and 28.2% | CAKI-1 renal 101% and 28.5% | OVCAR-3 ovarian 113% and 23.8% | HCC-2998 colon 114% and 24%
105% (inactive) and -9.85% (active): RPMI-8226 leukemia
107% (inactive) and -74.9% (active): SK-MEL-28 melanoma
112% (inactive) and -10.7% (active): RXF 393 renal
109% (inactive) and -65.1% (active): MALME-3M melanoma

COc1cc2c(cc1OC)[C@@H]1N(CC2)C(=O)c2ccccc2[C@@]1(C)C(=O)O
inactive: HOP-92 NSCLC 123% | K-562 leukemia 105% | MALME-3M melanoma 64.6% | RXF 393 renal 127% | UACC-257 melanoma 107% | SK-MEL-28 melanoma 113% | SK-MEL-2 melanoma 109% | TK-10 renal 107% | CAKI-1 renal 101% | A498 renal 89.4% | RPMI-8226 leukemia 110% | OVCAR-3 ovarian 122% | BT-549 breast 108% | HCC-2998 colon 110%

C/C=C/CC(C)C(O)[C@H](NC(=O)[C@@H]1CCCN1C(=O)C(C)(C)NC(=O)CCCCCCCCC)C(=O)N[C@@](C)(CC)C(=O)N[C@@H](CCC(N)=O)C(=O)N[C@H](CCC(N)=O)C(=O)NC(C)(C)C(=O)NC(C)(C)C(=O)N[C@@H](CCC(N)=O)C(=O)N[C@H](CC(C)C)C(=O)N[C@H](CO)CC(C)C (stereo partly specified)
active: MALME-3M melanoma -65.1% and -22% | UACC-257 melanoma -66.9% and 3.39% | SK-MEL-28 melanoma -92.6% and -78.4% | BT-549 breast -33.5%
-61.8% (active) and 31.5% (inactive): RXF 393 renal
7.21% (active) and 76.4% (inactive): HOP-92 NSCLC
-17.8% (active) and 16.5% (inactive): K-562 leukemia
-12% (active) and 13.2% (inactive): HCC-2998 colon
7.09% (active) and 29.1% (inactive): RPMI-8226 leukemia
-40.8% (active) and 38.8% (inactive): A498 renal
inactive: SK-MEL-2 melanoma 13.2% and 89.1% | TK-10 renal 59.9% and 97.1% | CAKI-1 renal 13.1% and 44.1% | OVCAR-3 ovarian 76.2%

CC1=C2C(=C[C@@](C)(C=O)[C@@H]2O)C(=O)[C@](C)(O)C12CC2
active: HOP-92 NSCLC -8.36% | MALME-3M melanoma -32.6% | RXF 393 renal -77% | UACC-257 melanoma 6.75% | SK-MEL-28 melanoma -8.99% | SK-MEL-2 melanoma -37.8% | TK-10 renal 2.16% | A498 renal -57% | OVCAR-3 ovarian -10.1% | BT-549 breast -6.13% | HCC-2998 colon -25.1%
inactive: K-562 leukemia 24.2% | CAKI-1 renal 12.6%

C/C=C/CC(C)C(O)[C@H](NC(=O)[C@@H]1CCCN1C(=O)C(C)(C)NC(=O)CCCCCCCCC)C(=O)NC(C)(C)C(=O)N[C@@H](CCC(N)=O)C(=O)N[C@H](CCC(N)=O)C(=O)NC(C)(C)C(=O)NC(C)(C)C(=O)N[C@@H](CCC(N)=O)C(=O)N[C@H](CC(C)C)C(=O)N[C@H](CO)CC(C)C (stereo partly specified)
active: HOP-92 NSCLC -16.5% and -24.9% | MALME-3M melanoma -41.5% and -92.4% | RXF 393 renal -54.3% and -73.3% | UACC-257 melanoma -71.9% and -73.2% | SK-MEL-28 melanoma -84.9% and -100% | SK-MEL-2 melanoma -48.1% and -31.4% | A498 renal -48.1% and -26.1% | RPMI-8226 leukemia -13.2% and -31.7% | OVCAR-3 ovarian -18.7% | BT-549 breast -77.4% and -78.3% | HCC-2998 colon -36.1% and -5.11%
25.8% (inactive) and -4.38% (active): TK-10 renal
17.6% (inactive) and 1.1% (active): CAKI-1 renal
-50.1% (active) and 18% (inactive): K-562 leukemia

CN(CCF)/N=N/c1nc[nH]c1C(N)=O
inactive: HOP-92 NSCLC 77.9% | K-562 leukemia 22.2% | MALME-3M melanoma 37.5% | RXF 393 renal 76.6% | UACC-257 melanoma 53.8% | SK-MEL-28 melanoma 49.3% | TK-10 renal 25.2% | CAKI-1 renal 14.1% | A498 renal 87% | RPMI-8226 leukemia 25.5% | BT-549 breast 85.8% | HCC-2998 colon 38.7%
active: SK-MEL-2 melanoma -20.9%

C=C1[C@@H](C)C2[C@H](Cc3ccccc3)NC(=O)[C@]23[C@H](OC(C)=O)/C=C/[C@@](C)(O)C(=O)[C@@H](C)C/C=C/[C@H]3[C@@H]1O (stereo partly specified)
inactive: K-562 leukemia 76.1% | MALME-3M melanoma 81.2% | SK-MEL-28 melanoma 87.1% | SK-MEL-2 melanoma 81.5% | TK-10 renal 26.4% | RPMI-8226 leukemia 19.8% | OVCAR-3 ovarian 81.2% | BT-549 breast 12.4% | HCC-2998 colon 78.5%
active: HOP-92 NSCLC -37.8% | RXF 393 renal -1.19% | A498 renal -18.8%

COC1[C@@H]2C[C@H]3C(C)(C)O[C@@](C/C=C(/C)C(=O)O)(C2=O)[C@]32Oc3c(CC=C(C)C)c4c(c(O)c3C(=O)[C@H]12)C=CC(C)(C)O4 (stereo partly specified)
active: HOP-92 NSCLC -36.4% | K-562 leukemia 2.55% | MALME-3M melanoma -90.2% | RXF 393 renal -81.1% | UACC-257 melanoma -48.2% | SK-MEL-28 melanoma -61.4% | SK-MEL-2 melanoma -65.5% | A498 renal -67.8% | RPMI-8226 leukemia -17% | OVCAR-3 ovarian -90.6% | BT-549 breast -3.07% | HCC-2998 colon -81.9%

CC1=C2C(=O)[C@](C)(CO)C=C2C(=O)[C@](C)(O)C12CC2
active: HOP-92 NSCLC -6.97% | MALME-3M melanoma -24.5% | RXF 393 renal -82.9% | SK-MEL-2 melanoma -35.6% | TK-10 renal -6.25% | A498 renal -35.9% | OVCAR-3 ovarian 4.36% | BT-549 breast 8.15% | HCC-2998 colon -2.5%
inactive: K-562 leukemia 16.5% | UACC-257 melanoma 25.3% | SK-MEL-28 melanoma 17.9% | CAKI-1 renal 45.8%

From PubChem BioAssay (NCI)
